This is an account of results in publication PMC7862700, “An all-to-all approach to the identification of sequence-specific readers for epigenetic DNA modifications on cytosine”.

Holding throughout (assay): DAPPL (digital affinity profiling via proximity ligation, sequencing); 10 mM Tris-HCl pH 7.5, 50 mM NaCl, 1 mM DTT, 4% glycerol, room temperature, 30 min; GST-TFs on glutathione beads, 16-mer random dsDNA library, 0.1% formaldehyde crosslink after washing; high values mean tight binding
Holding throughout (details): protein: recombinant; tags: N-terminal GST; dsDNA, one strand shown

In experiment [1] the target is T1, ELK1 (Homo sapiens, UniProt P19419 1-428).
T1 sequence: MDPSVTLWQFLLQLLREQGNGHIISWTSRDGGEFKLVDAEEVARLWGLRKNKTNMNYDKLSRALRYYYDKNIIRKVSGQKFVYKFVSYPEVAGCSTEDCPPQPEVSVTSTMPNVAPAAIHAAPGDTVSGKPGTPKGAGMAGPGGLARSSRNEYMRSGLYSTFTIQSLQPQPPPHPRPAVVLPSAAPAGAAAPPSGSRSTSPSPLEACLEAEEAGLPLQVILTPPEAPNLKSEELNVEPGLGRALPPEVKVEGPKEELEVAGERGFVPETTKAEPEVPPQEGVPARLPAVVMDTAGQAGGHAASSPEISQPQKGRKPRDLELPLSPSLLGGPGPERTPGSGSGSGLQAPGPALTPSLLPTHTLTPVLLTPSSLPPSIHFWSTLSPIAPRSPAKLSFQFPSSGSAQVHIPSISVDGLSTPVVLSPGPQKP
Summed up: (§1)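 GST fusions of human transcription factors were expressed in yeast and captured with glutathione beads. Once given DNA barcodes and pooled alongside a tag-only sample, they were incubated for 30 min at room temperature with 200 nmole of a random double-stranded 16-mer DNA library in Tris/NaCl/DTT/glycerol buffer, then washed, crosslinked (0.1% formaldehyde), proximity-ligated, PCR-amplified and sequenced on an Illumina NextSeq500. The binding signal of each hexamer is its read frequency for a factor divided by its frequency for the tag-only sample.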

For experiment [2], the target named is T2, GABPA (Homo sapiens, UniProt Q06546 1-454).
T2 sequence: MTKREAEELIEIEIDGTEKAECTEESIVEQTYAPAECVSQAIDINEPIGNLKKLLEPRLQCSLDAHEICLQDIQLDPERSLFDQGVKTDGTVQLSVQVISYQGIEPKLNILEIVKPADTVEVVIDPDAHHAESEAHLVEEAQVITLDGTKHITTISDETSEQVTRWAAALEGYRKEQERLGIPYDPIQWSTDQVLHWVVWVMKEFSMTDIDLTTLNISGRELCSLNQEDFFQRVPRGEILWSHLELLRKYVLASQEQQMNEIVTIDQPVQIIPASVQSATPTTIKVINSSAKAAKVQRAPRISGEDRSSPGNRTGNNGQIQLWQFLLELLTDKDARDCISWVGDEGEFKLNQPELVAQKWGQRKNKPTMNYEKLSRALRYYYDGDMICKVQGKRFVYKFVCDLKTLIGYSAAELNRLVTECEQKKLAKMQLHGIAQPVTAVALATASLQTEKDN
In outline:
as §1

Experiment [3] concerns the target T3, ERG (Homo sapiens, UniProt P11308 1-479).
T3 sequence: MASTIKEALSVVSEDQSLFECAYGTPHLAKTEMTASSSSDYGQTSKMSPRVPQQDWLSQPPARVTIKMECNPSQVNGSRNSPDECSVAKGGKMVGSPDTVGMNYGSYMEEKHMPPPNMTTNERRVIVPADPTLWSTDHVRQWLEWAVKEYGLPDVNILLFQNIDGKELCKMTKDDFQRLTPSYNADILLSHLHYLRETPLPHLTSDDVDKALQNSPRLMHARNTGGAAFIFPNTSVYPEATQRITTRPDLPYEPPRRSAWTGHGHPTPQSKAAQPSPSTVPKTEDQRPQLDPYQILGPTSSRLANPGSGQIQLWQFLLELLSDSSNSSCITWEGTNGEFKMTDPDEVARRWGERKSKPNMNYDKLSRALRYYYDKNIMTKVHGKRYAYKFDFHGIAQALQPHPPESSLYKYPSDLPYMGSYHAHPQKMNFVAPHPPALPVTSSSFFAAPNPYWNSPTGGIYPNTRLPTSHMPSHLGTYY
Summed up:
as §1

The target of experiment [4] is T4, EHF (Homo sapiens, UniProt Q9NZC4 1-300).
T4 sequence: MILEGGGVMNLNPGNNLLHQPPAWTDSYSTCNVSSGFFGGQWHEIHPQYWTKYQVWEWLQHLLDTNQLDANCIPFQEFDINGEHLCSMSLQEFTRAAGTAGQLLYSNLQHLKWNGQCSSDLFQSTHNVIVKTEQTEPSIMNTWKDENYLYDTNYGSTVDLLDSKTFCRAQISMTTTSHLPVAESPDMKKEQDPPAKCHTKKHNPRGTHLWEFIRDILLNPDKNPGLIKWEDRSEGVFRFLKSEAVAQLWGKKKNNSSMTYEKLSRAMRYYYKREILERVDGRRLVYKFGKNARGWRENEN
Summed up:
as §1

The target of experiment [5] is SPIB (Homo sapiens, UniProt Q01892 1-262). Summed up: as §1
Sequence of SPIB (Q01892 whole entry): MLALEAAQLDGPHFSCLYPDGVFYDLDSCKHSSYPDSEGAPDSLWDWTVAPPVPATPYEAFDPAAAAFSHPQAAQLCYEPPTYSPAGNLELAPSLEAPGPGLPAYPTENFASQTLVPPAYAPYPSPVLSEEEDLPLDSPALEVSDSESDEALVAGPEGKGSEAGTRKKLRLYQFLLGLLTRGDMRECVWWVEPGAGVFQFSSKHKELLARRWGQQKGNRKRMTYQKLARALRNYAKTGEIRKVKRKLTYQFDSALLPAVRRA
Experiment [6] concerns the target T5, FEV (Homo sapiens, UniProt Q99581 1-238).
T5 sequence: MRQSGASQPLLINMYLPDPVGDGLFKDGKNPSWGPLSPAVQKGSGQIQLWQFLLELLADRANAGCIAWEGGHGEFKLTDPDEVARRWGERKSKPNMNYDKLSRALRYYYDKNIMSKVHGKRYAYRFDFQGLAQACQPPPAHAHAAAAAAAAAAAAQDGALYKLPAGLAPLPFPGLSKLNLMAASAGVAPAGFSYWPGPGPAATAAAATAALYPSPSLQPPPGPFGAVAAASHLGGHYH
In outline:
as §1

Experiment [7] addresses ETV5 (Homo sapiens, UniProt P41161 1-510). In outline: as §1
The target of experiment [8] is ELF4 (Homo sapiens, UniProt Q99607 1-663). In outline:
as §1

The target in experiment [9] is T6, ETV2 (Homo sapiens, UniProt O00321 1-342).
T6 sequence: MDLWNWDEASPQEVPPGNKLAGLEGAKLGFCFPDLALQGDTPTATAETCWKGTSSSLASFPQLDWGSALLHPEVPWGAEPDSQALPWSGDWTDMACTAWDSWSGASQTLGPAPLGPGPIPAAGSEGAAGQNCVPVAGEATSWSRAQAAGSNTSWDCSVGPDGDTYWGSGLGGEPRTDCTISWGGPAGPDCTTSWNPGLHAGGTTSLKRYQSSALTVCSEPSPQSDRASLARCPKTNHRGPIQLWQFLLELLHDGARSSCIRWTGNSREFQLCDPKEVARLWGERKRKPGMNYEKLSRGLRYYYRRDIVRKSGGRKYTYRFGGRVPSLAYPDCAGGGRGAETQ
In outline: as §1

The target in experiment [10] is T7, ELF3 (Homo sapiens, UniProt P78545 1-371).
T7 sequence: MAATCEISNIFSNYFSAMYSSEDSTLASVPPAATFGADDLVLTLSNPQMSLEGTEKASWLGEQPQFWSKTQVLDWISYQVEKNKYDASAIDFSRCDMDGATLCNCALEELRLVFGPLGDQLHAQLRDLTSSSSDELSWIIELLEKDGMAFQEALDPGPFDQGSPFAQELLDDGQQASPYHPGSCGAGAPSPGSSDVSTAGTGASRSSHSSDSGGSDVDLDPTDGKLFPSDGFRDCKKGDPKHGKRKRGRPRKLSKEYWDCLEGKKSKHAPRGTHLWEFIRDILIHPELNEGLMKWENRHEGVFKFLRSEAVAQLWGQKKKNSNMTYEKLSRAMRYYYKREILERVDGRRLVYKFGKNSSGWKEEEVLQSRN
In outline:
as §1

The target of experiment [11] is ETV1 (Homo sapiens, UniProt P50549 1-477). In outline: as §1
Sequence of ETV1 (P50549 whole entry): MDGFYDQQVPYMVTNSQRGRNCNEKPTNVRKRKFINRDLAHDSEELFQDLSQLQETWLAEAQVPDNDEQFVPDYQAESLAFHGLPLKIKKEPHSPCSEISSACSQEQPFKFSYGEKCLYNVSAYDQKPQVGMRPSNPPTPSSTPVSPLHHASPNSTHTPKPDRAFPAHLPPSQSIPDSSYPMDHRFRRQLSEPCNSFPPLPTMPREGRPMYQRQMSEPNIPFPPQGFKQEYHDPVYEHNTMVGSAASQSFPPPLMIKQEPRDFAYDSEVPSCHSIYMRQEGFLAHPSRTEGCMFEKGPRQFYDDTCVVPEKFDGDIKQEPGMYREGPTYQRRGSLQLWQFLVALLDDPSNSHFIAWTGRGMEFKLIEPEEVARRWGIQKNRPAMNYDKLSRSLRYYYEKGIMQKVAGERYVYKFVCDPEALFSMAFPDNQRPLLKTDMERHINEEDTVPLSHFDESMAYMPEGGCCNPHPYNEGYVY
The target of experiment [12] is T8, ELK4 (Homo sapiens, UniProt P28324-2 1-405).
T8 sequence: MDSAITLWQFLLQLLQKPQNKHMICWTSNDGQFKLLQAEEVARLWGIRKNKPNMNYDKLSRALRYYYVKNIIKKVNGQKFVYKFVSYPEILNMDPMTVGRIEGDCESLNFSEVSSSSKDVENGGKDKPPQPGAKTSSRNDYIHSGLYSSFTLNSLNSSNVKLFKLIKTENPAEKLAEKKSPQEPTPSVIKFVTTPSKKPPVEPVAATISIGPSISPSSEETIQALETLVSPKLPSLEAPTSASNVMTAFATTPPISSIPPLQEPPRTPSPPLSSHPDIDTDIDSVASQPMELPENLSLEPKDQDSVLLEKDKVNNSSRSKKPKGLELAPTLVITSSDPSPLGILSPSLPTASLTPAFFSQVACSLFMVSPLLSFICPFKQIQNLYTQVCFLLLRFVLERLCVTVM
Summed up:
as §1

The target in experiment [13] is T9, ETV3L (Homo sapiens, UniProt Q6ZN32 1-361).
T9 sequence: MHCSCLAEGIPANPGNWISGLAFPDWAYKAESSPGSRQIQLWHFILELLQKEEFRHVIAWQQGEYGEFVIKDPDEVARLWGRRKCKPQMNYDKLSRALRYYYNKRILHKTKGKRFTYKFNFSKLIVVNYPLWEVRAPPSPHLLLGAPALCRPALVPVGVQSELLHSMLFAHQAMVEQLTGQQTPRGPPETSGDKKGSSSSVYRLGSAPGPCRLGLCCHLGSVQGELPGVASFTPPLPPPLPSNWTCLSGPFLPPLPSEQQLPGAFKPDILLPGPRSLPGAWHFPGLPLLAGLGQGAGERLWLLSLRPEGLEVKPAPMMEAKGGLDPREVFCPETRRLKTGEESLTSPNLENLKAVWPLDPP
Summed up:
as §1

For experiment [14], the target named is T10, ETV7 (Homo sapiens, UniProt Q9Y603 1-341).
T10 sequence: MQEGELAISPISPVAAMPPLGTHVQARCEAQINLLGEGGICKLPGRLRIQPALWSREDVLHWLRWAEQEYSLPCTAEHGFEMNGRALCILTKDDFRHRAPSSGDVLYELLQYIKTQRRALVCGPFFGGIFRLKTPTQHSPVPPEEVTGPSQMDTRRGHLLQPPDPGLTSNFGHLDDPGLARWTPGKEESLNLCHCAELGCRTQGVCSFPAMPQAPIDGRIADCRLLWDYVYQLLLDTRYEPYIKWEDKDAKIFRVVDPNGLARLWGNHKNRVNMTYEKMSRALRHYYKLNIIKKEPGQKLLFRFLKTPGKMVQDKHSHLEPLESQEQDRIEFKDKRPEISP
Summed up: as §1

Experiment [15] deals with ETV6 (Homo sapiens, UniProt P41212 1-452). In outline: as §1
Sequence of ETV6 (P41212 whole entry): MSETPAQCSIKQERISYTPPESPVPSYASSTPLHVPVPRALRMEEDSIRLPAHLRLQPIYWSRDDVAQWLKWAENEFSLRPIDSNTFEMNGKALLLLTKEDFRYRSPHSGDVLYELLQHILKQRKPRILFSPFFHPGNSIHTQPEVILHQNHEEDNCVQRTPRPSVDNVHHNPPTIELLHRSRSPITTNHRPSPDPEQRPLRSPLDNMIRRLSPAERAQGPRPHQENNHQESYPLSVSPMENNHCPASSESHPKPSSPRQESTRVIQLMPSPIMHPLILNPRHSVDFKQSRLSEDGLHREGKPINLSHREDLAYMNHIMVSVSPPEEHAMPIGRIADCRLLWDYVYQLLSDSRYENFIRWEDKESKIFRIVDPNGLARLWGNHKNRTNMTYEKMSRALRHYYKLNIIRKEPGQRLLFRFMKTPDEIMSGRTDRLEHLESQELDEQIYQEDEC
Experiment [16] has as its target ELF1 (Homo sapiens, UniProt P32519 1-619). In outline:
as §1

Experiment [17] deals with T11, ETS2 (Homo sapiens, UniProt P15036 1-469).
T11 sequence: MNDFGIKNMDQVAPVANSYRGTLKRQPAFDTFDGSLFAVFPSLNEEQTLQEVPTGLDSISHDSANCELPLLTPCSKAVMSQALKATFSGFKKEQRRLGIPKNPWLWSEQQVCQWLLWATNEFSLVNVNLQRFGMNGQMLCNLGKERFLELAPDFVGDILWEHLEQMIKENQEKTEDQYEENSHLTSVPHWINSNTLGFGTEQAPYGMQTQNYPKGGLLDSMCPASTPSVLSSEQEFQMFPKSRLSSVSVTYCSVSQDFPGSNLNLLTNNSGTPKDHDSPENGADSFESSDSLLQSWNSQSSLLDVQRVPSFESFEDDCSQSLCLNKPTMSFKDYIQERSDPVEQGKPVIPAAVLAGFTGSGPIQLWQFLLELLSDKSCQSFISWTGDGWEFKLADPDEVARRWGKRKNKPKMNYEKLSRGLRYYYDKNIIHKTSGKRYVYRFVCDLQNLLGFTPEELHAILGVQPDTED
In outline: as §1

Experiment [18] has as its target T12, ETV3 (Homo sapiens, UniProt P41162-2 1-143).
T12 sequence: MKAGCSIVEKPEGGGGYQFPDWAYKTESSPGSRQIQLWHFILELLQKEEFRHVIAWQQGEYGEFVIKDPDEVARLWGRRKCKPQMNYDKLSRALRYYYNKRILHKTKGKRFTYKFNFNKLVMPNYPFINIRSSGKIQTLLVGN
In outline:
as §1

Sequence of ELF4 (Q99607 whole entry): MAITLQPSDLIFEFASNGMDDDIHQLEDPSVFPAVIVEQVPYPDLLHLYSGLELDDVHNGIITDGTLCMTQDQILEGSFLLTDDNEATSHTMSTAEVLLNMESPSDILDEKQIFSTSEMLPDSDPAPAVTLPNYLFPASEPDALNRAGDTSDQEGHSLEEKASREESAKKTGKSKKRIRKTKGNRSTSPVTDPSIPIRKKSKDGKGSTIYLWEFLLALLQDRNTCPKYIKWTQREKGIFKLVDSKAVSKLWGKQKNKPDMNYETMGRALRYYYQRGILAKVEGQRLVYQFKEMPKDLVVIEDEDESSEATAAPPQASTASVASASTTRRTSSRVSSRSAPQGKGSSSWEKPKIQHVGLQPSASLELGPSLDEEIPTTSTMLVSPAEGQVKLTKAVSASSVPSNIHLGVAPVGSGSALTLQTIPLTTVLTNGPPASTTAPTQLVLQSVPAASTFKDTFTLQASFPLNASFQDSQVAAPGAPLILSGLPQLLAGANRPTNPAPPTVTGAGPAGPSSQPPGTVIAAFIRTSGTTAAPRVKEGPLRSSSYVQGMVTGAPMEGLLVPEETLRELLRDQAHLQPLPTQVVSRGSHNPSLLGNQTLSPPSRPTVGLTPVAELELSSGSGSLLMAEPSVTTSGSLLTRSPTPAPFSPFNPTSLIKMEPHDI
Sequence of ETV5 (P41161 whole entry): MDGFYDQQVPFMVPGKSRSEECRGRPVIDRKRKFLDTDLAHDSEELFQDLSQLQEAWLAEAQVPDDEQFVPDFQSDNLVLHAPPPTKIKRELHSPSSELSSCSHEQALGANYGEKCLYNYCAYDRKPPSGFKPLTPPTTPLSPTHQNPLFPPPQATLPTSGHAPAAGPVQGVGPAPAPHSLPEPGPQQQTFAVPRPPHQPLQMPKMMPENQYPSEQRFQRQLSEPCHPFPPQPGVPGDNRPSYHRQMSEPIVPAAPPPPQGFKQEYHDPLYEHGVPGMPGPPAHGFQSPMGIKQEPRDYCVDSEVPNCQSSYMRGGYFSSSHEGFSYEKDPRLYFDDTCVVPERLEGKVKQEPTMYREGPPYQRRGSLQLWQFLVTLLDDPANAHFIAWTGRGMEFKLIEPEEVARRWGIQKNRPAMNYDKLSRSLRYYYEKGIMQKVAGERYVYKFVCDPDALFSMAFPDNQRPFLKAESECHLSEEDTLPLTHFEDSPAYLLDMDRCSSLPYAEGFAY
Sequence of ELF1 (P32519 whole entry): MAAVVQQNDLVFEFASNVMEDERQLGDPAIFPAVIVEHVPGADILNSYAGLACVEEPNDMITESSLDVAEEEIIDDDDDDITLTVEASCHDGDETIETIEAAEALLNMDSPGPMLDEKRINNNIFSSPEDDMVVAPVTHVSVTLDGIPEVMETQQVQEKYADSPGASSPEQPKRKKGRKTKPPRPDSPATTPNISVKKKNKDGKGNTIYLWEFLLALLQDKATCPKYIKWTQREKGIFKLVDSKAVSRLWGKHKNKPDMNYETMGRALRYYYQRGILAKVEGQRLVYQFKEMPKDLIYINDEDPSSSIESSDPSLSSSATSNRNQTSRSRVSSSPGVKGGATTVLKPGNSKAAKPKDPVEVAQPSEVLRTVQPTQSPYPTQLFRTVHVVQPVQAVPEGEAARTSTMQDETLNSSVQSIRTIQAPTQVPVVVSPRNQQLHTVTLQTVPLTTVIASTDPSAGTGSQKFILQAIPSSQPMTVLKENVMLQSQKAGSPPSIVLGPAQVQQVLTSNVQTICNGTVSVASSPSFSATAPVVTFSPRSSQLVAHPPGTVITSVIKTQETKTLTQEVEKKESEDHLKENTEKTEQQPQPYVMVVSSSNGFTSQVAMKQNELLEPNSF

In the case of GGTCAC, the binding signal was 1.02 fold enrichment (6-mer frequency, TF over GST control) in experiment [1]; 1.06 fold enrichment (6-mer frequency, TF over GST control) in [2]; 1.01 fold enrichment (6-mer frequency, TF over GST control) in experiment [3]; 1.04 fold enrichment (6-mer frequency, TF over GST control) in experiment [4]; 1.02 fold enrichment (6-mer frequency, TF over GST control) in experiment [5]; 1.04 fold enrichment (6-mer frequency, TF over GST control) in experiment [6]. In addition, the binding signal in experiment [7] is 1 fold enrichment (6-mer frequency, TF over GST control); in experiment [8], 1.03 fold enrichment (6-mer frequency, TF over GST control); in experiment [9] it was 1.15 fold enrichment (6-mer frequency, TF over GST control); in [10], 1.05 fold enrichment (6-mer frequency, TF over GST control); in experiment [11], 1.02 fold enrichment (6-mer frequency, TF over GST control).

With CGCGTA, the binding signal was 1.01 fold enrichment (6-mer frequency, TF over GST control) in experiment [2]; 1.05 fold enrichment (6-mer frequency, TF over GST control) in experiment [5]; 1 fold enrichment (6-mer frequency, TF over GST control) in experiment [7]; 1.08 fold enrichment (6-mer frequency, TF over GST control) in [8]; 1.07 fold enrichment (6-mer frequency, TF over GST control) in experiment [12]; 1.03 fold enrichment (6-mer frequency, TF over GST control) in experiment [9]. For the same sequence, the binding signal in experiment [13] was 1.01 fold enrichment (6-mer frequency, TF over GST control); in [14] it was 1.07 fold enrichment (6-mer frequency, TF over GST control); in experiment [15], 1.01 fold enrichment (6-mer frequency, TF over GST control).

Consider CGCGTT, for which the binding signal in experiment [2] is 1.01 fold enrichment (6-mer frequency, TF over GST control); in experiment [16] it was 1.12 fold enrichment (6-mer frequency, TF over GST control); in experiment [5], 1.05 fold enrichment (6-mer frequency, TF over GST control); in [6] it was 1.09 fold enrichment (6-mer frequency, TF over GST control); in experiment [7] it was 1.02 fold enrichment (6-mer frequency, TF over GST control); in experiment [8] it was 1.1 fold enrichment (6-mer frequency, TF over GST control). Also, the binding signal was 1.09 fold enrichment (6-mer frequency, TF over GST control) in experiment [12]; 1.16 fold enrichment (6-mer frequency, TF over GST control) in experiment [9]; 1.05 fold enrichment (6-mer frequency, TF over GST control) in [10]; 1.06 fold enrichment (6-mer frequency, TF over GST control) in [11]; 1.15 fold enrichment (6-mer frequency, TF over GST control) in [13]; 1.13 fold enrichment (6-mer frequency, TF over GST control) in [17]. The binding signal was 1.02 fold enrichment (6-mer frequency, TF over GST control) in experiment [14]; 1.03 fold enrichment (6-mer frequency, TF over GST control) in [18]; 1.06 fold enrichment (6-mer frequency, TF over GST control) in [15].
